# Reference: PubChem BioAssay (EPA / NIEHS)
# Records with an inconclusive call do not appear. The source holds several records for some structures; these can differ, active in one and inactive in another. Activity calls are given as the source filed them. How the source made its calls: active means hit-call score of the fitted dose curve at least 0.9, where 1 is the maximum; inconclusive means response in the unintended direction; inactive means score below 0.9.
# Columns and labels:
# [1] = target: human Phosphoinositide 3-kinase alpha (PI3Ka), PIK3CA (gene 5290) (UniProt P42336); assay: NVS_ENZ_hPI3Ka: NovaScreen (NVS) Enzymatic Assay for human Phosphoinositide 3-kinase alpha (PI3Ka) (AID 2283196)
# Procedure, shortened: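 Fluorescence/mobility-shift readout of substrate conversion by recombinant enzyme, 1 h post-dosing. Primary screen in duplicate at 25 uM; actives (e.g. ≥30% inhibition) retested in singleton concentration-response, top concentration 50 uM.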
# [2] = target: Mitogen-activated protein kinase 3 (Homo sapiens) (UniProt P27361); assay: NVS_ENZ_hMAPK3: NovaScreen (NVS) Enzymatic Assay for human Mitogen-Activated Protein Kinase 3 (MAPK 3) (AID 2283177)
# Procedure, shortened: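 Cell-free enzymatic assay with recombinant protein and specific substrate; fluorescence and electrophoretic mobility shift read-out 1 h after dosing. Primary screen duplicate at 25 uM; actives then run in concentration-response up to 50 uM, loss of signal versus DMSO.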
# [3] = target: human MAP Kinase-Activated Protein Kinase 2 (MAPKAPK2), MAPKAPK2 (gene 9261) (UniProt P49137); assay: NVS_ENZ_hMAPKAPK2: NovaScreen (NVS) Enzymatic Assay for human MAP Kinase-Activated Protein Kinase 2 (MAPKAPK2) (AID 2283178)
# Procedure, shortened: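 Cell-free recombinant human MAPKAPK2 activity measured by fluorescence with electrophoretic mobility shift separation of substrate and product, 1 hr after dosing. Loss of signal versus DMSO; primary screen at 25 uM, concentration-response up to 50 uM.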
# [4] = target: human Matrix Metalloproteinase-3 (MMP3), MMP3 (gene 4314) (UniProt P08254); assay: NVS_ENZ_hMMP3: NovaScreen (NVS) Enzymatic Assay for human Matrix Metalloproteinase-3 (MMP3) (AID 2283185)
# Procedure, shortened: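 Cell-free recombinant human MMP3 activity, fluorescence intensity read 1 h after dosing. Primary screen duplicate at 25 uM, actives retested in concentration series; loss of signal vs DMSO baseline.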
# [5] = target: human Mitogen- and Stress-activated Protein Kinase-1 (Msk1), RPS6KA5 (gene 9252) (UniProt O75582); assay: NVS_ENZ_hMsk1: NovaScreen (NVS) Enzymatic Assay for human Mitogen- and Stress-activated Protein Kinase-1 (Msk1) (AID 2283187)
# Procedure, shortened: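 Recombinant kinase with fluorescent substrate; product separated by electrophoretic mobility shift, read 1 h after dosing. Screened in duplicate at 25 uM; hits (e.g. ≥30% inhibition) tested in concentration–response up to 50 uM. DMSO baseline.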
# [6] = target: human Phosphodiesterase 4A1 (PDE4A1), PDE4A (gene 5141) (UniProt P27815); assay: NVS_ENZ_hPDE4A1: NovaScreen (NVS) Enzymatic Assay for human Phosphodiesterase 4A1 (PDE4A1) (AID 2283191)
# Procedure, shortened: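 Cell-free recombinant human PDE4A1 with fluorescent substrate; product separated by electrophoretic mobility shift, 1 h. Screened at 25 uM, then up to 50 uM in concentration-response; loss of signal fitted against DMSO.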
# [7] = target: cAMP-dependent protein kinase catalytic subunit alpha (Homo sapiens) (UniProt P17612); assay: NVS_ENZ_hPKA: NovaScreen (NVS) Enzymatic Assay for human Protein Kinase A (PKA) (AID 2283192)
# Procedure, shortened: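 Recombinant human PKA with specific fluorescent substrate, product separated by electrophoretic mobility shift, read 1 h after dosing. Primary screen at 25 uM in duplicate; actives then run in concentration-response up to 50 uM, activity relative to DMSO.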
# [8] = target: human Phosphodiesterase 10 (PDE10), PDE10A (gene 10846) (UniProt Q9Y233); assay: NVS_ENZ_hPDE10: NovaScreen (NVS) Enzymatic Assay for human Phosphodiesterase 10 (PDE10) (AID 2283195)
# Procedure, shortened: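 PDE10A, cell-free; 1 h incubation; fluorescence intensity + electrophoretic mobility shift separating substrate/product; DMSO = baseline; 25 uM duplicate primary, CRC up to 50 uM.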
# [9] = target: human Protein Tyrosine Phosphatase Non-receptor Type 1 (PTPN1), PTPN1 (gene 5770) (UniProt P18031); assay: NVS_ENZ_hPTPN1: NovaScreen (NVS) Enzymatic Assay for human Protein Tyrosine Phosphatase Non-receptor Type 1 (PTPN1) (AID 2283201)
# Procedure, shortened: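 Cell-free fluorogenic-substrate activity assay on recombinant enzyme, read 1.33 h after dosing by fluorescence and electrophoretic mobility shift; loss of signal vs DMSO baseline. Primary screen in duplicate at 25 uM, hits then run in concentration-response up to 50 uM.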
# [10] = target: Tyrosine-protein phosphatase non-receptor type 11 (Homo sapiens) (UniProt Q06124); assay: NVS_ENZ_hPTPN11: NovaScreen (NVS) Enzymatic Assay for human Protein Tyrosine Phosphatase Non-receptor Type 11 (PTPN11) (AID 2283202)
# Procedure, shortened: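 Recombinant human PTPN11 activity on a fluorescent substrate, with substrate/product separated by electrophoretic mobility shift; read 0.5 h after dosing, loss of signal vs DMSO. Duplicate 25 uM screen, then concentration-response up to 50 uM.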
# [11] = target: Tyrosine-protein phosphatase non-receptor type 12 (Homo sapiens) (UniProt Q05209); assay: NVS_ENZ_hPTPN12: NovaScreen (NVS) Enzymatic Assay for human Protein Tyrosine Phosphatase Non-receptor Type 12 (PTPN12) (AID 2283204)
# Procedure, shortened: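 Single-concentration duplicates (25 uM) preceded singleton concentration-response up to 50 uM for chemicals passing threshold. Cell-free recombinant PTPN12 activity was read 1.33 h after dosing via fluorescence after mobility-shift separation; loss of signal versus DMSO.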
# [12] = target: Tyrosine-protein phosphatase non-receptor type 13 (Homo sapiens) (UniProt Q12923); assay: NVS_ENZ_hPTPN13: NovaScreen (NVS) Enzymatic Assay for human Protein Tyrosine Phosphatase Non-receptor Type 13 (PTPN13) (AID 2283205)
# Procedure, shortened: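 Cell-free assay of recombinant human PTPN13 with a fluorescent substrate, product separated by electrophoretic mobility shift and read 0.5 h after dosing. Primary screen at 25 uM in duplicate, then concentration-response up to 50 uM. Loss of signal fitted against DMSO.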
# [13] = target: Tyrosine-protein phosphatase non-receptor type 14 (Homo sapiens) (UniProt Q15678); assay: NVS_ENZ_hPTPN14: NovaScreen (NVS) Enzymatic Assay for human Protein Tyrosine Phosphatase Non-receptor Type 14 (PTPN14) (AID 2283206)
# Procedure, shortened: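 Cell-free recombinant human PTPN14 with fluorescent substrate, read 0.5 h after dosing by fluorescence and electrophoretic mobility shift separating substrate from product. Primary screen at 25 uM in duplicate; hits run to 50 uM maximum; loss of signal versus DMSO.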
# [14] = target: human Protein Tyrosine Phosphatase Non-receptor Type 4 (PTPN4), PTPN4 (gene 5775) (UniProt P29074); assay: NVS_ENZ_hPTPN4: NovaScreen (NVS) Enzymatic Assay for human Protein Tyrosine Phosphatase Non-receptor Type 4 (PTPN4) (AID 2283208)
# Procedure, shortened: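 Cell-free assay of PTPN4 expressed in Sf9 cells, using a fluorescent substrate with product separated by mobility shift; read 1.33 h after dosing. Single-point screen at 25 uM, then concentration-response up to 50 uM. Loss of signal relative to DMSO.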
# [15] = target: human Protein Tyrosine Phosphatase Non-receptor Type 9 (PTPN9), PTPN9 (gene 5780) (UniProt P43378); assay: NVS_ENZ_hPTPN9: NovaScreen (NVS) Enzymatic Assay for human Protein Tyrosine Phosphatase Non-receptor Type 9 (PTPN9) (AID 2283209)
# Procedure, shortened: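 Sf9-expressed enzyme in a cell-free assay, fluorescence read 1.33 h after dosing with mobility-shift separation of substrate and product. Tested at 25 uM in duplicate, then up to 50 uM; signal loss versus DMSO.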
# [16] = target: human Phosphodiesterase 5 (PDE5), PDE5A (gene 8654) (UniProt O76074); assay: NVS_ENZ_hPDE5: NovaScreen (NVS) Enzymatic Assay for human Phosphodiesterase 5 (PDE5) (AID 2283194)
# Procedure, shortened: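 Recombinant human PDE5 with specific substrate, read 1 h after dosing by fluorescence with electrophoretic mobility-shift separation of substrate and product. Initial single-concentration duplicate screen at 25 uM, actives followed in concentration series; loss of activity versus DMSO.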
# [17] = target: human LYN Proto-Oncogene, Src family Tyrosine Kinase (LynA), LYN (gene 4067) (UniProt P07948); assay: NVS_ENZ_hLynA: NovaScreen (NVS) Enzymatic Assay for human LYN Proto-Oncogene, Src family Tyrosine Kinase (LynA) (AID 2283173)
# Procedure, shortened: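 Recombinant kinase with fluorescent substrate; product separated from substrate by electrophoretic mobility shift and read 1 h after dosing. Duplicate screen at 25 uM, then concentration-response up to 50 uM; activity scored as signal loss against DMSO.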
# [18] = target: Collagenase 3 (Homo sapiens) (UniProt P45452); assay: NVS_ENZ_hMMP13: NovaScreen (NVS) Enzymatic Assay for human Matrix Metalloproteinase-13 (MMP13) (AID 2283182)
# Procedure, shortened: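 Recombinant MMP13 cleaving fluorescent substrate, cell-free, measured 1 h after dosing. Primary duplicate screen at 25 uM; actives tested in concentration-response up to 50 uM; loss of signal relative to DMSO.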
# [19] = target: human Matrix Metalloproteinase-9 (MMP9), MMP9 (gene 4318) (UniProt P14780); assay: NVS_ENZ_hMMP9: NovaScreen (NVS) Enzymatic Assay for human Matrix Metalloproteinase-9 (MMP9) (AID 2283190);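 further: cell-free recombinant MMP9 protease activity read by fluorescent substrate signal; active means inhibition seen as loss of fluorescence signal versus DMSO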
# Procedure, shortened: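 Extracted enzyme, fluorescent substrate, 1 h post-dose read. Single conc 25 uM in duplicate, then concentration series for actives. Activity = signal loss relative to DMSO negative control.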
# [20] = target: Serine/threonine-protein phosphatase PP1-alpha catalytic subunit (Homo sapiens) (UniProt P62136); assay: NVS_ENZ_hPPP1CA: NovaScreen (NVS) Enzymatic Assay for human Protein Phosphatase 1 Aatalytic subunit Alpha (PPP1CA) (AID 2283200)
# Procedure, shortened: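 Recombinant enzyme activity read by fluorescence with electrophoretic mobility shift separating substrate from product, 1.33 h after dosing; loss of signal vs DMSO baseline. Primary screen in duplicate at 25 uM; actives retested in concentration-response up to 50 uM.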
# human Phosphodiesterase 10 (PDE10), PDE10A (gene 10846), sequence (Q9Y233 whole entry, looked up): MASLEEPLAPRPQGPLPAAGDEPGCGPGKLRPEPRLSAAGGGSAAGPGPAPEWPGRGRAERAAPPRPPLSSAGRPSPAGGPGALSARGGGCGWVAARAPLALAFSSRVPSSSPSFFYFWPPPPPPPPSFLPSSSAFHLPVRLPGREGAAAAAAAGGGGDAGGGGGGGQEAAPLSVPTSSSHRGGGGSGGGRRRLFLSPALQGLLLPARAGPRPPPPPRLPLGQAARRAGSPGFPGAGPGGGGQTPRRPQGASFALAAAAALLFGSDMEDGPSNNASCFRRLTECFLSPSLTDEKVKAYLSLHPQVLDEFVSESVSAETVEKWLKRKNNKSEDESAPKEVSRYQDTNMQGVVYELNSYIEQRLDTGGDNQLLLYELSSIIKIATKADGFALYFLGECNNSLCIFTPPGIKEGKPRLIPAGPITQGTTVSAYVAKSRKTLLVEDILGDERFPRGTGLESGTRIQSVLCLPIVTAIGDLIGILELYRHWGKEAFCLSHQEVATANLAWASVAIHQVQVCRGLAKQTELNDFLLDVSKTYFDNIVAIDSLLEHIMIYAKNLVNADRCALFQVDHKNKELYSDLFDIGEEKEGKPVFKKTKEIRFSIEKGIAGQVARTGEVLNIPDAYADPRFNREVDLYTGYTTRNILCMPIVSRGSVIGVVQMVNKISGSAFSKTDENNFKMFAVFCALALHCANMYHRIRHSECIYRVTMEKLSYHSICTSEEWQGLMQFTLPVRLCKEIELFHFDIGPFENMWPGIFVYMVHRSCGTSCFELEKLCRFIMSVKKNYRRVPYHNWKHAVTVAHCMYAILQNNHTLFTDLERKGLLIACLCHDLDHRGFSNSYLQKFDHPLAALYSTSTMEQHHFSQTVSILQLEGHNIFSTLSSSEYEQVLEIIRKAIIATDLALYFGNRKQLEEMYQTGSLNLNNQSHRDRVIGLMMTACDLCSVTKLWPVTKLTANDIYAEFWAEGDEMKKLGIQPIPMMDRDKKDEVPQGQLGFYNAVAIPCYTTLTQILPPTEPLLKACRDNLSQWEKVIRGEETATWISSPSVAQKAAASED
# human Phosphoinositide 3-kinase alpha (PI3Ka), PIK3CA (gene 5290), sequence (P42336 whole entry, looked up): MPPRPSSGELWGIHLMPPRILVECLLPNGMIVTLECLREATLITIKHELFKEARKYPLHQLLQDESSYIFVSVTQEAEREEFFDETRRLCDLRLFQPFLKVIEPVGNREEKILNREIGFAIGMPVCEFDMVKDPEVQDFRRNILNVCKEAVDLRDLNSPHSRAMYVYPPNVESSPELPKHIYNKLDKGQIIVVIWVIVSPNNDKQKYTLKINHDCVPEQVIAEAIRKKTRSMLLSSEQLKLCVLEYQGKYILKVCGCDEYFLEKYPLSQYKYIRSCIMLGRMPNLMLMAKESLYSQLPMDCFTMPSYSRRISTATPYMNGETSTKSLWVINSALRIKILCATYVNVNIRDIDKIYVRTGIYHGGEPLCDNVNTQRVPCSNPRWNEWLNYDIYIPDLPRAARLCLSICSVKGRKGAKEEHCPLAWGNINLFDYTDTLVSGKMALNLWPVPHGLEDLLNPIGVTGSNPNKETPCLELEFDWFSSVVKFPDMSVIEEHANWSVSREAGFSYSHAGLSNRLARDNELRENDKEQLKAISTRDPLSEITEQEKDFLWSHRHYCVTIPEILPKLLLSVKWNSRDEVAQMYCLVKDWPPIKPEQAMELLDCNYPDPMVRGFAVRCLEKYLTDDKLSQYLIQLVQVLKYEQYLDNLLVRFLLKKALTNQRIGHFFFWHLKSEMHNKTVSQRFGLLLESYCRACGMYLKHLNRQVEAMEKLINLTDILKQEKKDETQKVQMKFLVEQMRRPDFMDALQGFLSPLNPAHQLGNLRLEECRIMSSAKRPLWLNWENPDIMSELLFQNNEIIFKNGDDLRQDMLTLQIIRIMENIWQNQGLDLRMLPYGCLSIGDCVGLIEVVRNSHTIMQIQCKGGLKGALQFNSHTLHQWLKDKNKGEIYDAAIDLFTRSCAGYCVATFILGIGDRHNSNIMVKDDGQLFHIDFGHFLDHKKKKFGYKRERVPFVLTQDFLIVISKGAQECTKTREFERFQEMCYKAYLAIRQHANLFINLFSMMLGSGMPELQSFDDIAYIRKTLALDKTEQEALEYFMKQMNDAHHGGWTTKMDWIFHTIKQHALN
# human Matrix Metalloproteinase-9 (MMP9), MMP9 (gene 4318), sequence (P14780 whole entry, looked up): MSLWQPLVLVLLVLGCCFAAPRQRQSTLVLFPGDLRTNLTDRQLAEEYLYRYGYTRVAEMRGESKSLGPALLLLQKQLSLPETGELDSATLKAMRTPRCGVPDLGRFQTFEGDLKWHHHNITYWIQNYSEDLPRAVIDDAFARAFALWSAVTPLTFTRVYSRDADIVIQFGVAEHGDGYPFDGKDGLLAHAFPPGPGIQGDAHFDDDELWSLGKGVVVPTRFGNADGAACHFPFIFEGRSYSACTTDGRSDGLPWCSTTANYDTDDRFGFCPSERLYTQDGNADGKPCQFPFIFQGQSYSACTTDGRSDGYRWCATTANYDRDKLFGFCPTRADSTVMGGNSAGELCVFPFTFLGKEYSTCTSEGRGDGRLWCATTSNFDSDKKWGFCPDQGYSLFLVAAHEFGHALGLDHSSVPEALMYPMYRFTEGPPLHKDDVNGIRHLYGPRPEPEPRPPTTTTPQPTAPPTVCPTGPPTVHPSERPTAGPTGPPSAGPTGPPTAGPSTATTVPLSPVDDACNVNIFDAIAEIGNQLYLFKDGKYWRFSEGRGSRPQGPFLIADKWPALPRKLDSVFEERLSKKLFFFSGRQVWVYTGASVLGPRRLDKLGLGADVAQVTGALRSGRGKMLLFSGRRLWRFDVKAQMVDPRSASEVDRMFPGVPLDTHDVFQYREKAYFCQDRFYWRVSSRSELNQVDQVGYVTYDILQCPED
# Tyrosine-protein phosphatase non-receptor type 12 (Homo sapiens), sequence (Q05209 whole entry, looked up): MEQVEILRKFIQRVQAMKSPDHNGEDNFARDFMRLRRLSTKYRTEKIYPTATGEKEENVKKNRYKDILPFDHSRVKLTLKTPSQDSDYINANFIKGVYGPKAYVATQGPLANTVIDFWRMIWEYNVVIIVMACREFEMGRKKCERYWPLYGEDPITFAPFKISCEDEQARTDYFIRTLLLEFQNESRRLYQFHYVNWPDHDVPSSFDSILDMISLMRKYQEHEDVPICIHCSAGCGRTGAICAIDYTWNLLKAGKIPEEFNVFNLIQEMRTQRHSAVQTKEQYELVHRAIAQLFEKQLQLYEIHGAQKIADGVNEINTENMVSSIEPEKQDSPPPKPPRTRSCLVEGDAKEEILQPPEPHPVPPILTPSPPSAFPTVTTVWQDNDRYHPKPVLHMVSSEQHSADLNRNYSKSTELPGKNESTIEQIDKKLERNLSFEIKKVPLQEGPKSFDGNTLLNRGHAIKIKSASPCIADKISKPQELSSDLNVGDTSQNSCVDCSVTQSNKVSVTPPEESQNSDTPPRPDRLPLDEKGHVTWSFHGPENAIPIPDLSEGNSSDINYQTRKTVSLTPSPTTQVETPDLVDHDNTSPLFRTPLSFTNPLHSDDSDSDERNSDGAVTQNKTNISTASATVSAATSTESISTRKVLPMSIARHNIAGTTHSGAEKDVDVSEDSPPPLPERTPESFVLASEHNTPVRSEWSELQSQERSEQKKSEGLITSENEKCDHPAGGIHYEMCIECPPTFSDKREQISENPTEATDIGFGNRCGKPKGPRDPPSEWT
# human Protein Tyrosine Phosphatase Non-receptor Type 9 (PTPN9), PTPN9 (gene 5780), sequence (P43378 whole entry, looked up): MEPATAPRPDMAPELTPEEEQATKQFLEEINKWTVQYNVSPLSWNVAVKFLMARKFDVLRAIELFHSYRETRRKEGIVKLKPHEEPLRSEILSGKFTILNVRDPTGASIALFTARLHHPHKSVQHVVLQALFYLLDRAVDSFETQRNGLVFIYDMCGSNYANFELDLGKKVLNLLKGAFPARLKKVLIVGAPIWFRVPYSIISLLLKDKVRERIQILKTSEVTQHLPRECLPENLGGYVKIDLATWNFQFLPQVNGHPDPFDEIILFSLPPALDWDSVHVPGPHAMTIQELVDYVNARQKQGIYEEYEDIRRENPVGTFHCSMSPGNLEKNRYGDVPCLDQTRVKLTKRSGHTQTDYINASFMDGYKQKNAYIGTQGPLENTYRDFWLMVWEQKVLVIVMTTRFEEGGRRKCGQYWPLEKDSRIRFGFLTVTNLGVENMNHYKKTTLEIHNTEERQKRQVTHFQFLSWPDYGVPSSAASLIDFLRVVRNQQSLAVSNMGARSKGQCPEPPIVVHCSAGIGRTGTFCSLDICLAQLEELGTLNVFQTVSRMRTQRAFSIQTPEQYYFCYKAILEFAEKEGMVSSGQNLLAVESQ
# human Phosphodiesterase 4A1 (PDE4A1), PDE4A (gene 5141), sequence (P27815 whole entry, looked up): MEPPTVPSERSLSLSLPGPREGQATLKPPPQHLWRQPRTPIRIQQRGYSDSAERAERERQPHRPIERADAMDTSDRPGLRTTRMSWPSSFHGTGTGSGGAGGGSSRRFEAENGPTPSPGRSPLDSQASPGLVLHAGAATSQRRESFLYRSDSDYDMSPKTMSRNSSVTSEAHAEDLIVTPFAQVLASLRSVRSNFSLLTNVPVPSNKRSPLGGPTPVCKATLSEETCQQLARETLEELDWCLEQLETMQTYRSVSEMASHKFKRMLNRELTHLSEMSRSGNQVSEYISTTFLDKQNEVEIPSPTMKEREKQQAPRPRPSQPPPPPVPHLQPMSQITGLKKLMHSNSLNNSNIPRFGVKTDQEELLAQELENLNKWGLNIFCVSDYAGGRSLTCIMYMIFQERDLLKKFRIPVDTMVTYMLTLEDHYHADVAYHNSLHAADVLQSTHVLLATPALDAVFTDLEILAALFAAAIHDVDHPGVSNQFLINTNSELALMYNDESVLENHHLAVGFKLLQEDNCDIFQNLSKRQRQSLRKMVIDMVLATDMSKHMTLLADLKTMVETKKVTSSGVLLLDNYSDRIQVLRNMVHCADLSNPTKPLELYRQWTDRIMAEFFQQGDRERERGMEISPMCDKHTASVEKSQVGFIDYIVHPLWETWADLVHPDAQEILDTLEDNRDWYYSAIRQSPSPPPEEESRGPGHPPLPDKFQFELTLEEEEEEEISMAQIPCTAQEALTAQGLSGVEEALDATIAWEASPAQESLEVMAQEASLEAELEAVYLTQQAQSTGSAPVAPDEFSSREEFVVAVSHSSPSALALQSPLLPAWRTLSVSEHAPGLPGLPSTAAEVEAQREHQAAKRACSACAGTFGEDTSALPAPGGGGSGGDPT
compound,measurement,setting,value
CCCCCCCCCCCC,outcome,[1],inactive
CCCCCCCCCCCCOS(=O)(=O)O,AC50,[2],18.1 µM (active)
same,outcome,[3],inactive
same,AC50,[4],36.7 µM (active)
same,AC50,[5],43 µM (active)
same,AC50,[6],11.8 µM (active)
same,AC50,[7],42.4 µM (active)
same,AC50,[8],25 µM (active)
same,outcome,[1],inactive
same,AC50,[9],22.7 µM (active)
same,AC50,[10],38.4 µM (active)
same,AC50,[11],11.9 µM (active)
same,AC50,[12],46.3 µM (active)
same,outcome,[13],inactive
same,AC50,[14],10.7 µM (active)
same,AC50,[15],16.8 µM (active)
O=C(NO)c1ccccc1,AC50,[8],7.2 µM (active)
same,outcome,[8],inactive
same,outcome,[1],inactive
CCOC(OCC)C(=O)c1ccccc1,outcome,[8],inactive
C=COC(=O)C(C)(C)CCCCCC,outcome,[1],inactive
O=C(c1ccccc1)c1ccccc1,outcome,[16],inactive
CCc1cccc(CC)c1NC(=O)C(=O)O,outcome,[8],inactive
Cc1[nH]nc2c1N=C(c1ccccc1Cl)c1cc([N+](=O)[O-])ccc1N2,AC50,[17],25 µM (active)
same,AC50,[2],25 µM (active)
same,AC50,[18],16.2 µM (active)
CCOC(C)=O,AC50,[19],4.98 µM (active)
CCCCCC(C)OC(=O)COc1ccc(Cl)c2cccnc12 (stereo not given),outcome,[16],inactive
same,outcome,[11],inactive
CCOCCOCC,outcome,[1],inactive
Clc1ccc(Nc2nnc(Cc3ccncc3)c3ccccc23)cc1,outcome,[8],inactive
OCC(CO)(CBr)CBr,outcome,[15],inactive
CCCCC(CC)C(=O)OCCOCCOCCOCCOC(=O)C(CC)CCCC (stereo not given),outcome,[1],inactive
CC(=O)CC(C)C,outcome,[8],inactive
NC(=NCCCCCCN=C(N)/N=C(\N)Nc1ccc(Cl)cc1)/N=C(\N)Nc1ccc(Cl)cc1,AC50,[1],0.531 µM (active)
O=C1OC2(c3ccccc31)c1cc(I)c(O)c(I)c1Oc1c2cc(I)c(O)c1I,outcome,[8],inactive
CCCCC(CC)C(=O)O (stereo not given),outcome,[19],inactive
CCCCCCCCCCCCCCCCCC[N+](C)(C)Cc1ccccc1,outcome,[19],inactive
same,outcome,[8],inactive
CCN(CC)CC,outcome,[1],inactive
CCC1CO1 (stereo not given),AC50,[8],6.67 µM (active)
CCCCCCCCC(C)=O,outcome,[8],inactive
CC(C)C=O,outcome,[1],inactive
CCCCCCCCCCCCCCC,outcome,[18],inactive
CCCC=O,outcome,[8],inactive
CC(=O)Nc1ccc(O)cc1,outcome,[20],inactive
O=C(NCc1ncc(C(F)(F)F)cc1Cl)c1c(Cl)cccc1Cl,outcome,[8],inactive
CS(=O)(=O)c1ccc([C@@H](CC2CCCC2)C(=O)Nc2cnccn2)cc1Cl,outcome,[6],inactive
same,AC50,[16],8.2 µM (active)
O=C1NS(=O)(=O)c2ccccc21,outcome,[7],inactive
